# Test results reported in PubChem BioAssay (NCI).
# The panel holds about 83,000 compounds, 20% with a hit somewhere; the sample as a whole holds those more often.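 Negative percent growth values reflect cell death: -40 means 40% of the cells present at the start died, and -100 means all died.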 A number with no mark means an inactive call. Calls of active or inactive are those of the source. How the source made its calls: active means growth percent below 10; inactive means the rest.
# How the values were obtained:
# Assay in all cases: NCI-60 one-dose screen, 48 h (100 = growth as untreated, 0 = no growth, -100 = all killed)
# Conditions in all cases: 10 µM unless noted
# [1] = system: DU-145 prostate
# [2] = system: K-562 leukemia
# [3] = system: MALME-3M melanoma
# [4] = system: MDA-MB-231 breast
# [5] = system: RXF 393 renal
# [6] = system: SF-268 CNS
# [7] = system: SF-295 CNS
# [8] = system: SF-539 CNS
# [9] = system: M14 melanoma
# [10] = system: HCT-15 colon
# [11] = system: HT29 colon
# [12] = system: SNB-75 CNS
# [13] = system: SNB-19 CNS
# [14] = system: U251 CNS
# [15] = system: PC-3 prostate
# [16] = system: SK-MEL-5 melanoma
# [17] = system: UACC-62 melanoma
# [18] = system: LOX IMVI melanoma
# [19] = system: SK-MEL-28 melanoma
Structure (SMILES),growth [1],growth [2],growth [3],growth [4],growth [5],growth [6],growth [7],growth [8],growth [9],growth [10],growth [11],growth [12],growth [13] [%],growth [14],growth [15],growth [16],growth [17],growth [18],growth [19]
Cc1cc2c(C(C)C)c(O)c(O)c(C=NCCCCC(=O)O)c2c(O)c1-c1c(C)cc2c(C(C)C)c(O)c(O)c(C=NCCCCC(=O)O)c2c1O,63.8%,26.4%,78.8%,40%,57%,44.2%,27.3%,42.2%,66.9%,34.7%,46.6%,62.1%,30.9,24%,29.2%,49.4%,59.2%,43.4%,64.2%
O=S(=O)(NCCCNc1cc(-c2cn(-c3ccccc3)nc2-c2cccc(O)c2)ccn1)c1cccc(F)c1,59.4%,1.85% (active),37.9%,7.26% (active),40.1%,60.7%,9.83% (active),45.1%,42.3%,9.95% (active),8.11% (active),49.5%,81.6,40.1%,15.5%,20%,50.5%,13.7%,44.3%
NC(N)=NC(N)=Nc1ccccc1-c1ccccc1,114%,104%,110%,116%,112%,113%,113%,110%,108%,108%,112%,97.4%,111,106%,103%,107%,108%,102%,109%
O=C(Nc1ccc(I)cc1)c1cc([N+](=O)[O-])ccc1O,51.4%,18.7%,-2.87% (active),16.2%,7.47% (active),39.4%,33.7%,20.4%,31.3%,36.7%,48.7%,57%,35.4,31.1%,15.3%,-0.402% (active),0.385% (active),20.2%,16.4%
COc1ccc2c(c1)NC(=O)CN2c1nc(C)nc2ccccc12,-0.215% (active),9.83% (active),67.6%,11.6%,55.1%,24.4%,14.2%,-0.932% (active),10.8%,9.21% (active),3.4% (active),41.8%,34.4,16.2%,15.1%,-34.8% (active),35.7%,22%,59%
CCO/C=N/NC(=O)c1ccncc1,105%,108%,106%,109%,109%,101%,116%,111%,114%,108%,101%,93.3%,105,105%,97.3%,104%,107%,98.7%,108%
O=C1CCC/C=C\C[C@H]2C=CC(=O)/C2=C/C[C@H](C/C=C\CC(F)(F)F)O1,-3.69% (active),3.68% (active),-12% (active),17.7%,-85.4% (active),-1.48% (active),-19.7% (active),-40.1% (active),-15.2% (active),-5.57% (active),-28.9% (active),68.7%,11.3,-65.5% (active),-42.5% (active),-90.7% (active),-12.1% (active),-88.2% (active),-28.6% (active)
CCOc1ccc(/C=C/C=N/NC(N)=S)cc1,92.9%,56%,82%,66.6%,-0.439% (active),92.1%,96.7%,74.3%,95.7%,58.4%,62.1%,80.9%,95.8,90.1%,94.1%,96%,81.9%,77.4%,102%
COc1ncc(-c2ccc3ncnc(Nc4cccc(Cl)c4)c3c2)cc1NS(=O)(=O)CCN1CCOCC1,18.6%,45.8%,-19.8% (active),16.4%,-30.7% (active),23%,-24.1% (active),-18.9% (active),18.1%,6.62% (active),10.1%,-19.2% (active),21.2,28.3%,12.4%,-19.6% (active),-21.4% (active),1.29% (active),-4.89% (active)
CS(=O)(=O)N(c1cc(-c2ccc3ncnc(Nc4cccc(Cl)c4)c3c2)cnc1Cl)S(C)(=O)=O,21.6%,26.5%,-24.7% (active),7.55% (active),-20.1% (active),24%,-4.24% (active),-8.58% (active),21.8%,10.4%,11.7%,-3.18% (active),24.3,20.8%,10.7%,-60.7% (active),-6.31% (active),2.19% (active),-6.78% (active)
O=C1NC(Cc2c[nH]c3ccccc23)C(=O)N1Cc1ccc(Cl)cc1 (stereo not drawn),116%,83.9%,105%,101%,116%,106%,82.3%,106%,110%,99.6%,105%,90.1%,103,94.1%,90.5%,95%,86.1%,89.1%,109%
CC(=O)Oc1cccc(OC(C)=O)c1OC(C)=O,108%,100%,97.6%,98.9%,99.5%,105%,99.2%,99.5%,95.3%,101%,110%,88.4%,105,95.6%,89.6%,93.8%,96.8%,95.2%,104%
CCOC(=O)CC/C(C)=N\Nc1ccc([N+](=O)[O-])cc1,88.6%,6.98% (active),104%,80.8%,97.5%,73.5%,60%,69.8%,29.3%,35.8%,52.9%,93%,95.5,69.1%,49.7%,54.3%,23.5%,17.1%,99.9%
O=S=Nc1ccc([N+](=O)[O-])cc1,84.8%,75.6%,96.8%,95.4%,111%,91.8%,98.9%,95.4%,94%,85.2%,94.1%,88.7%,103,91.6%,96.8%,101%,73%,71.2%,107%
Nc1ccccc1C#C/C=C\C#Cc1cccc(O)c1,73.1%,30.9%,51.6%,39.7%,59%,65.3%,40.2%,42.9%,31.5%,44.1%,76.2%,42.8%,88.4,43%,64.2%,34%,23.8%,45.8%,81.7%
C=C1C(=O)O[C@H]2[C@H]1CC/C(COC(=O)NCc1cc(OC)cc(OC)c1)=C\CC[C@@]1(C)O[C@@H]21,-6.21% (active),3.43% (active),-44.1% (active),-5.09% (active),-41.9% (active),21.4%,81.4%,5.25% (active),-31% (active),1.86% (active),-40.2% (active),59.3%,42.3,40.7%,30.2%,84.9%,-44.9% (active),-31% (active),-20.2% (active)
COC(=O)CCCCCCN=Cc1c(O)c(O)c(C(C)C)c2cc(C)c(-c3c(C)cc4c(C(C)C)c(O)c(O)c(C=NCCCCCCC(=O)OC)c4c3O)c(O)c12,30.6%,10.5%,68.5%,11.9%,36.2%,32.8%,7.26% (active),15.2%,27%,13.1%,6.88% (active),59.4%,17.6,11.5%,16%,43.4%,17.7%,21.4%,36.1%
